Results reported in PubChem BioAssay AID652105 (National Center for Advancing Translational Sciences (NCATS), 2013).
The campaign covered roughly 330,000 compounds. About 4,100 (1.2%) were called active. Roughly 2% stayed inconclusive and do not appear here. This excerpt belongs to a sample that is enriched for actives. Values without a mark were called inactive. How the source made its calls: active means max response of -50% or lower; inconclusive means between -30% and -50%; inactive means -30% or higher.

These molecules were tested against Phosphatidylinositol 5-phosphate 4-kinase type-2 alpha (Homo sapiens) (UniProt P48426) (assay: qHTS for Inhibitors of phosphatidylinositol 5-phosphate 4-kinase (PI5P4K)). Settings: PI5P4Kalpha enzyme, ADP-Glo luminescence, 60 min; active compounds read low.
Sequence of Phosphatidylinositol 5-phosphate 4-kinase type-2 alpha (Homo sapiens) (P48426 whole entry, looked up, canonical isoform): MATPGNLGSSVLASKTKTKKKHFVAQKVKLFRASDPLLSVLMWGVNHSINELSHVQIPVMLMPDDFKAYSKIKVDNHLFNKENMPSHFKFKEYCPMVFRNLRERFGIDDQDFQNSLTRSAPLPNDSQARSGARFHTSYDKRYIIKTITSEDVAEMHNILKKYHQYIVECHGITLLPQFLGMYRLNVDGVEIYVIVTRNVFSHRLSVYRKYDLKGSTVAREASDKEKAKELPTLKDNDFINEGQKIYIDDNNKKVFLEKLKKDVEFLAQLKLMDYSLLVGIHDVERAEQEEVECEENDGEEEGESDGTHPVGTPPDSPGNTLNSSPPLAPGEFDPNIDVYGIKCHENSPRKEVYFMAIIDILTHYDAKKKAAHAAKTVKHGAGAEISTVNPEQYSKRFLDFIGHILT
Source text: In addition to finding PI5P, we discovered the type II phosphatidylinositol 5-phosphate 4-kinase (PI5P4K) family (alpha, beta, gamma isoforms) that catalyze the conversion of PI5P to PI(4,5)P2. Alternatively, PI(4,5)P2 can also be synthesized through phosphatidylinositol-4-phosphate (PI4P) by the type I phosphatidylinositol 4-phosphate 5-kinases (PI4P5K). These PI5P4K enzymes therefore represent one way by which cells can regulate endogenous PI5P levels and play important roles in insulin signaling and in stress responses.
This proposal aims to identify and optimize specific modulators of human PI5P4K, phosphatidylinositol-5-phosphate 4-kinase (Type II PIPK), a family of kinases that regulate AKT signaling and tumor cell growth. In this project we aim to identify inhibitors of human PI5P4K using a quantitative high-throughput screening approach against the MLSMR containing ~400,000 small molecules.
NIH Chemical Genomics Center [NCGC]
NIH Molecular Libraries Probe Centers Network [MLPCN]
Assay Submitter (PI): Atsuo Sasaki, Beth Israel Deaconess Medical Center
2 microL of PI5P4Kalpha/substrate buffer (columns 1-2, 5-48) are dispensed into Greiner white solid bottom 1536-well assay plates; column 3 receives only PI5P4Kalpha buffer as 0x substrate controls; column 4 receives only substrate buffer as 0x PI5P4Kalpha controls. Final assay buffer consists of 0.038 M HEPES pH 7.4, 0.28 mM EGTA, 0.1% CHAPS, and 5% DMSO (final concentration). Compounds are then transferred via Kalypsys pin tool equipped with 1536-pin array (10 nL slotted pins, V&P Scientific, San Diego, CA). Following addition of compound, 1 microL of ATP (5 microM final concentration, all columns) is added to initiate the reaction. ATP is diluted in an assay buffer consisting of 0.02 M HEPES pH 7.4, 60 mM MgCl2, 15 microM ATP, and 0.1% CHAPS. The plates are then incubated at room temperature for 60 minutes. ADP-Glo reagent 1 is added (2 microL) and plates incubated for 45 minutes, before ADP-Glo reagent 2 (4 microL) is added and plates incubated for 30 minutes. They are then transferred to a ViewLux high-throughput CCD imager (PerkinElmer) wherein single end-point measurements of luminescence are acquired using a clear filter.
Further: value at the top dose of about 77 µM.
On the % scale 0 is the no-effect control and ±100 the full control effect.

SMILES | max response
O=C(N/N=C/c1c(O)n(Cc2ccccc2)c(=O)[nH]c1=O)c1ccccc1 | -53.6% (active)
O=C1NC(=O)C(C/C=C/c2ccccc2)C(=O)N1 | -78.1% (active)
O=c1c2ccccc2[nH]c(=S)n1-c1cccc(Cl)c1 | -8.39%
COc1ccc(NC(=O)N2Cc3ccccc3-n3nncc3C2)cc1 | -4.3%
C=CCN1C(=O)NC(=O)/C(=C/c2ccc(OCC(=O)Nc3ccc(C)cc3)cc2)C1=O | -72.6% (active)
c1cc2c(c(NC3=NCCCS3)c1)CCCC2 | -10.3%
Cc1c(C(=O)O)cccc1-n1c(C)cc(/C=C2\C(=O)NC(=O)N(c3ccc4c(c3)OCO4)C2=O)c1C | -18.8%
COc1ccc(N2C(=O)/C(=C/c3ccco3)C(=O)NC2=S)cc1 | -103% (active)
O=C1NC(=O)N(CCc2ccc(F)cc2)C(=O)/C1=C/C=C/c1ccccc1 | -26.8%
COc1cccc(C(c2nnnn2-c2ccc3c(c2)OCCO3)N2CCC3(CC2)C(=O)NCN3c2ccccc2)c1OC (stereo not given) | -0.4%
O=c1[nH]c2ccccc2n1C1CCN(C(c2ccccc2)c2nnnn2Cc2ccccc2)CC1 (stereo not given) | -4.66%
CCC(=NCCc1ccccc1)c1c(O)n(C2CCCCC2)c(=O)[nH]c1=O | -4.68%
COc1ccc2c(c1)NP(=S)(c1ccccc1)N2 (stereo not given) | -27.5%
O=C(NC1CCCCC1)N1Cc2cc(N3CCCCC3)ccc2-n2nncc2C1 | -0.829%
O=C(NCC1=C(c2ccc3ccccc3c2)C[C@@H]2CC[C@H]1N2Cc1ccco1)c1cccs1 | -1.39%
CCOC(=O)[C@]12Cc3cc(OC)ccc3[C@H]1N(C(C)C)C(=O)c1ccccc12 | 1.48%
O=C1CC(=O)N(Cc2ccccc2)C(=O)N1CCCCCCN1C(=O)CC(=O)N(Cc2ccccc2)C1=O | -68.4% (active)
CC(C)CN1Cc2cc(N3CCCCC3)ccc2-n2nncc2C1 | -0.0123%
CC/C(=N\NC(=O)c1ccccc1O)c1c(O)n(Cc2ccccc2)c(=O)[nH]c1=O | -90.3% (active)
Cc1ccccc1N1C(=O)NC(=O)/C(=C\c2cc(C)n(C)c2C)C1=O | 0.241%
COc1cccc(N2C(=O)NC(=O)/C(=C\c3cn(C)c4ccccc34)C2=O)c1 | 5.95%
COC(=O)C[C@H]1CC[C@H]2NC[C@@H](O)COC[C@@H]2O1 | -5.22%
O=C(O)CCn1cc(C=C2C(=O)NC(=S)NC2=O)c(-c2cccc(Br)c2)n1 | -58.5% (active)
CCOC(=O)c1cccc(C2=C(CNC(=O)c3ccncc3)[C@H]3CC[C@@H](C2)N3Cc2ccccc2)c1 | -3.84%
CC(=O)NCC1=C(c2ccc3ccccc3c2)C[C@@H]2CC[C@H]1N2Cc1ccco1 | -10.1%
O=C1NC(=O)C(Cc2ccccc2)C(=O)N1 | -28.7%
COc1cccc(N2C(=O)NC(=O)/C(=C\c3ccc([N+](=O)[O-])s3)C2=O)c1 | -64.2% (active)
COc1ccc(-n2nnnc2C(c2cccc3ccccc23)N2CCC(n3c(=O)[nH]c4ccccc43)CC2)cc1 (stereo not given) | 0.885%

SMILES | max response
CCn1cc(CN2CCCC(C(=O)c3cccc(C(F)(F)F)c3)C2)cn1 (stereo not given) | 5.27%
O=c1c2ccccc2nc(CBr)n1-c1ccc(Cl)cc1 | -9.65%
O=C(CN1CCCC1=O)NCCc1ccccc1 | 1.78%
CCC(=O)c1ccc(OCC(=O)N2CCN(CC(=O)Nc3ccc(C)cc3)CC2)cc1 | 1.24%
O=C1NC(=O)N(Cc2ccco2)C(=O)/C1=C\c1ccc(-c2ccc(F)cc2)o1 | -73.5% (active)
S=C(NCCc1ccccc1)N1Cc2cc(N3CCOCC3)ccc2-n2nncc2C1 | -1.37%
O=P(OC1=CCCCC1)(c1ccccc1)c1ccccc1 | 1.07%
CSCCC(c1nnnn1C(C)(C)C)N1CCC(n2c(=O)[nH]c3ccccc32)CC1 (stereo not given) | 8.06%
COc1cc(C(=O)N2Cc3ccc(Br)cc3-n3nncc3C2)cc(OC)c1OC | -0.882%
COc1ccc(C2C=C(C)Oc3c2c(=O)oc2ccccc32)cc1OC (stereo not given) | 1.36%
COC(=O)C1=C(c2ccc(OCc3ccccc3)cc2)C[C@@H]2CC[C@H]1N2C(=O)NCc1cccc(F)c1 | 0.749%
CCC(=NCCCO)c1c(O)n(-c2ccc(OC)cc2)c(=O)[nH]c1=O | 0.144%
Cc1cccc(N2C(=O)NC(=O)/C(=C\c3cnn(-c4ccccc4)c3)C2=O)c1 | -69.1% (active)
c1ccc(N2Cc3ccccc3-n3nncc3C2)nc1 | -2.17%
O=c1[nH]c(=O)n(Cc2ccccc2)c(O)c1/C=N/Nc1c(F)c(F)c(F)c(F)c1F | 4.31%
CCOC(=O)CNC(=O)N1Cc2cc(N3CCCCC3)ccc2-n2nncc2C1 | 7.51%
O=c1[nH]c2ccccc2n1C1CCN(C(c2ccnc3ccccc23)c2nnnn2Cc2ccccc2)CC1 (stereo not given) | -3.14%
C=CCN(CC=C)C(=O)Nc1ccc(OCC)cc1 | -4.12%
O=C1NC(=O)N(Cc2ccco2)C(=O)/C1=C\c1cccn1CCOc1ccccc1 | -24.2%
O=C1NC(=O)N(c2ccccc2)C(=O)/C1=C/c1ccc([N+](=O)[O-])s1 | -72.2% (active)
COC(=O)C1=C(c2ccc(OCc3ccccc3)cc2)C[C@@H]2CC[C@H]1N2C(=O)NCc1ccc(Cl)cc1 | 5.92%
CCCCC(=O)N/N=C/c1c(O)n(-c2ccccc2)c(=O)[nH]c1=O | -1.14%
Cc1ncoc1C(=O)NCC1=C(c2cccc3ccccc23)C[C@@H]2CC[C@H]1N2Cc1ccco1 | 7.08%
CCOC(=O)[C@]12Cc3ccccc3[C@H]1N(C1CCCCC1)C(=O)c1cc(OC)ccc12 | -1.4%
CC(=CCOc1ccc2ccc(=O)oc2c1)C1=CC(=O)C(C)(C)O1 | 4.71%
COC(=O)CN(CCCl)P1(=O)OCCCN1CCCl (stereo not given) | -2.26%
O=C1NCN(c2ccccc2)C12CCN(C(c1cccs1)c1nnnn1C1CCCCC1)CC2 (stereo not given) | -2.62%
